Reference: ChEMBL document CHEMBL3988442, “University of Dundee, Small-Polar-MMV Screening Library” (2021)
Screen size: about 48,000 compounds; about 13,000 (27%) showed an effect of 50% or more. This is one part of the list.

system: Wolbachia pipientis; assay: Anti-Wolbachia Cell-Based Screen; format: functional; design: scale not given: in the data most compounds retested in dose-response had high values; details: 5 µM

SMILES	Percent Effect
COc1ccc(F)c(-c2nccn2CCN2CCCC2)c1	-4.269%
Cc1noc(C)c1CN1CCc2cnn(C)c2C1COCC1CC1.O=C(O)C(F)(F)F.O=C(O)C(F)(F)F (stereo not drawn)	-11.43%
Cc1cc(-c2nnn(CCNS(C)(=O)=O)n2)ccc1F	-4.563%
CC1CN(Cc2ccccc2)CCCN1CCS(C)(=O)=O (stereo not drawn)	-9.711%
CCC(NC(=O)c1coc(COc2cccc(F)c2F)n1)C(=O)NC (stereo not drawn)	-19.24%
Cc1noc(C)c1CNS(=O)(=O)N(C)Cc1ccc(Cl)cc1	-11.55%
CCOCC(=O)N1C[C@H]2CC[C@@H]1CN(C(=O)c1ccncc1)C2	-0.6982%
O=C(O)C(c1cccc2c1OCC2)N1CCC(N2CCSCC2)CC1 (stereo not drawn)	4.197%
COCCCN1CCc2cncnc2C1	-3.846%
O=C(O)C(F)(F)F.O=C1CCC2(CCCN(Cc3ccccc3F)C2)N1CC1CC1 (stereo not drawn)	-58.45%
Cc1nc(-c2noc3ccc(C(=O)NCCN(C)C)cc23)co1	-5.984%
CC(C)CCN1CCC2(CC1)CN(C(=O)c1cnccn1)CCO2.O=C(O)C(F)(F)F	-8.642%
Cc1cnc(C(=O)N2CCCC(n3ccnc3C)C2)cn1 (stereo not drawn)	4.379%
CN(C)CCOCC1CN(Cc2ccsc2)Cc2nnn(C)c21.O=C(O)C(F)(F)F.O=C(O)C(F)(F)F (stereo not drawn)	121.1%
Cn1c2c(ccc1=O)CC(Nc1ncc(F)cn1)CC2.O=C(O)C(F)(F)F (stereo not drawn)	-3.561%
Cc1ccc(C)c(C(=O)NC2CCC(N3C(=O)CCC3=O)CC2)c1 (stereo not drawn)	7.383%
Cc1cc(CNC(=O)Cc2cccs2)ccc1S(C)(=O)=O	-11.25%
CC(=O)N1CCOC(CNC(=O)c2cccc(CCC(C)(C)O)c2)C1 (stereo not drawn)	13.88%
CC(C)(C)NC(=O)CNC(=O)CCc1ccccc1Br	12.72%
CC(C)CC(NC(=O)CSCC(N)=O)c1cccs1 (stereo not drawn)	3.191%
COCC(=O)N[C@H](C)c1onc(-c2ccc(Cl)cc2)c1C(=O)O	-3.63%
CC(C)c1ncc(CN2C[C@@H](CN3CCCCC3)[C@@H](CO)C2)cn1	-5.957%
COc1cc(CN2CCCC2)ccc1Oc1ncccc1C(F)(F)F	26.33%

SMILES	Percent Effect
O=C(NS(=O)(=O)c1ccc(C2CCCCC2)cc1)C1COCCO1 (stereo not drawn)	-16.34%
COCC1CN(C(=O)c2ccc(C)o2)Cc2nccn2C1 (stereo not drawn)	-22.35%
CN(CC1CCC1)C(=O)c1ccc(-c2nc(C3CC3)n[nH]2)cc1	0.7414%
CSCC[C@H](NC(=O)Cn1ccc2c(Cl)cccc21)C(=O)O	2.833%
CN(Cc1cccnc1)[C@@H]1CN(Cc2nccn2C)[C@@H]2CCCO[C@H]12.O=C(O)C(F)(F)F.O=C(O)C(F)(F)F.O=C(O)C(F)(F)F.O=C(O)C(F)(F)F	107.5%
O=C(OC1CCC1)c1ncccc1C(F)(F)F	-15.91%
O=C(NC1CCCC1)N1C[C@H]2CN(c3ccncc3)C[C@@]2(C(=O)O)C1	-18.18%
CC1c2cccn2CCN1S(=O)(=O)N1CCCCCC1 (stereo not drawn)	-11.34%
O=C(Nc1cccc(-c2cscn2)c1)N1CCC2(CC1)CC(O)CO2 (stereo not drawn)	-8.053%
CCc1nc(CN2CCOC(Cn3nc(C)nc3C)C2)no1 (stereo not drawn)	5.512%
CN(C)C(=O)CO[C@H]1CO[C@@]2(CCN(Cc3ccoc3)C2)C1	-7.87%
Cc1nc(CN2CCN(C(C)c3nc(C4CC4)no3)CC2)no1 (stereo not drawn)	103.1%
Cc1csc(CN(C)C2CCN(c3sccc3C#N)C2=O)n1 (stereo not drawn)	9.47%
CCN(C)C[C@@H]1CN(S(=O)(=O)c2cccc(Cl)c2)C[C@@H]1CO	13.86%
Cc1cccc(OCCCN2CCC(N(C)Cc3noc(C)n3)C2)c1 (stereo not drawn)	112.7%
CNC(=O)c1ccc(C2CN(C(=O)c3cncs3)CCO2)nc1 (stereo not drawn)	-5.383%
CC(c1ccc(F)c(F)c1)N1CCN(Cc2nccn2C)CC1 (stereo not drawn)	-0.152%
Cc1nc(CN(C)C(=O)C2CCC(=O)N(CCN(C)C)C2)cs1 (stereo not drawn)	7.495%
CC(C)c1cc(N2CC[C@H](F)C2)n2nccc2n1	-1.052%
Cc1ccc(CN(Cc2cccnc2)C2CC(C)(C)NC(C)(C)C2)s1.O=C(O)CC(O)(CC(=O)O)C(=O)O	9.465%
CC(c1ccccn1)N(C)Cc1ccc(-n2ccnc2)cc1 (stereo not drawn)	100.9%
Cc1cc(N(C)C)nc(C2CCCN2)n1.Cl.Cl (stereo not drawn)	137.4%
CCCN1CCC(c2cc(CCOc3ccc(C(F)(F)F)cc3)[nH]n2)C1 (stereo not drawn)	115.7%

SMILES	Percent Effect
Cc1ccc(C(=O)O)cc1S(=O)(=O)N(CC(C)O)c1ccccc1 (stereo not drawn)	-9.364%
Cc1cc(C(=O)Nc2ccn(CCCN3CCCC3)n2)c(C)o1	100.8%
COCCC(=O)N1CCC2(CC1)CC(c1ccccc1)CN(C1CC1)C2 (stereo not drawn)	-1.605%
CCc1csc(C2CCCN(C(=O)c3ccccn3)C2)n1 (stereo not drawn)	106.7%
Cc1noc2ncnc(N3CCC(O)(Cn4ccnc4)CC3)c12	-11.6%
CC(C)c1nc(C(=O)N2CCOCC2CC(=O)c2ccco2)cs1 (stereo not drawn)	84.12%
CCS(=O)(=O)N1Cc2nccn2CC(Cn2cccn2)C1 (stereo not drawn)	103.5%
O=C(O)C(F)(F)F.O=C(c1cnccn1)N1CCN2C[C@H](Oc3cccc(F)c3)C[C@H]2C1	8.036%
CC(C)c1noc(C(C)N2CCN(c3ccc(C#N)cn3)CC2)n1 (stereo not drawn)	186.4%
N#Cc1ccc(S(=O)(=O)N2CC(CC(=O)O)c3ccccc32)cc1 (stereo not drawn)	-12.53%
CN(C)C(=O)CCNC(=O)Nc1sc2ccccc2c1Cl	-12.49%
CN(C)c1nccc(C2CCN(C3CCCCC3O)CC2)n1 (stereo not drawn)	139.6%
CCN(Cc1nccn1C)C(=O)c1ccc(NCCc2c[nH]cn2)nc1	-4.233%
Cc1nc(CN2C[C@@H]3CN(C(=O)c4ccco4)C[C@@H]3C2=O)cs1.O=C(O)C(F)(F)F	-11.8%
Cc1ccc(-n2ncc(C(=O)NC3CC(C)(C)NC(C)(C)C3)c2N)cc1	174.2%
Cc1cc(C)nc(C2CCN(c3ccncn3)C2)n1 (stereo not drawn)	136%
CN(C)CCN1CC2(CCCN(c3ncc(Cl)cc3F)C2)CCC1=O (stereo not drawn)	4.533%
Cc1nc(NC(=O)N(C)Cc2ccoc2)nn1C	-1.976%
CCN1CCOC(CNCc2csc(C)n2)C1 (stereo not drawn)	88.2%
CCN(CC)Cc1ccc(C(=O)N2CCN(CC(C)O)CC2)cc1 (stereo not drawn)	-1.675%
CCc1nc(Cn2c(=O)n(CC)c3ccccc32)no1	-6.157%
CC(=O)c1cc(C(=O)N2CCC(CC(C)C)C2)c(=O)[nH]c1C (stereo not drawn)	6.103%
